# Results filed as inconclusive are left out. More than one record can exist for a structure, and the calls need not agree. Calls of active or inactive are those of the source. How the source made its calls: active means hit-call score of the fitted dose curve at least 0.9, where 1 is the maximum; inconclusive means response in the unintended direction; inactive means score below 0.9.
# Assay: TOX21_p53_BLA_p4_viability: Viability Assessment in the Tox21 HCT-116 p53 Agonism Beta-lactamase Assay, Phase 4 (AID 2283597);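 further: hits lower the luminescence signal meaning cytotoxicity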
# Excerpt: TOX21_p53_BLA_p4 is a cell-based, single-readout assay that uses HCT116, a human intestinal cell line, […] in a 1536-well plate.TOX21_p53_BLA_p4_viability is an assay readout measuring cellular ATP content and detected with CellTiter-Glo Luciferase-coupled ATP quantitation.TOX21_p53_BLA_p4_viability used a type of viability reporter where loss-of-signal activity can be used to understand changes in the cell viability. Furthermore, this assay endpoint can be referred to as a secondary readout, because this assay has produced multiple assay endpoints where this one serves a viability function. To generalize the intended target to other relatable targets, this assay endpoint is annotated to the cell cycle intended target family, where the subfamily is cytotoxicity.
# Thawing Method: Place 14 mL of pre-warmed thaw medium into a 15 mL of conical tub. Remove the vial of cells to be thawed from liquid nitrogen and thaw rapidly by placing at 37C in a water bath with gentle agitation for 1-2 minutes. Decontaminate the vial by wiping with 70% ethanol before opening in a biological safety cabinet. Transfer the vial contents drop-wise into 14 mL of thaw medium in a sterile 15-mL conical tub. Centrifuge cells at 900 rpm for 4 minutes and resuspend in thaw medium. Transfer contents to the T75 tissue culture flask containing Thaw Medium and place flask in a humidified 37C/5% CO2 incubator. Switch to growth medium at first passage.Propagation Method: Aspirate medium, rinse once in DPBS, add 0.25% Trypsin/EDTA and swirl to coat the cell evenly. Add an equal volume of Growth Medium to inactivate Trypsin after 2-3 minutes incubation at 37C. Centrifuge cells at 900 rpm for 4 minutes and resuspend in growth medium. Cell should be passage or fed at least twice a week.Assay Protocol: Harvest cells from culture in growth medium and resuspend in assay medium. 2.2 Dispense 4000 cells/5 uL/well into 1536-well black/clear bottom plates using a Multidrop dispenser. After the cells were incubated at 37C for 5 hours, 23 nL of compounds dissolved in DMSO were transferred to the assay plate by a PinTool resulting in a 217-fold dilution. Incubate the plates for 16 hours at 37C, 5% CO2. Add 1 uL of 6X LiveBLAzer FRET B/G (CCF4-AM) Substrate Mixture to each well using a BioRAPTR dispenser and incubate the plates at room temperature for 2 hours. Measure fluorescence intensity at 460 and 530 nm emission and 405 nm excitation by an Envision detector. Data is expressed as the ratio of 460nm/530nm emissions. Add 4 uL of Cell-titer Glo to each well using BioRAPTR and incubate the plates at room temperature for […]. For cell viability readout that measures cytotoxicity, 4 ul/well of CellTiter-Glo reagent was added into the assay plates using a Flying Reagent Dispenser. After 30 min incubation at room temperature, the luminescence intensity in the plates was measured using a ViewLux plate reader.
Compound,outcome,AC50
O=NN1CCCCC1,inactive,–
O=C(O)CCCO,inactive,–
O=[N+]([O-])c1ccc(Oc2ccc(C(F)(F)F)cc2[N+](=O)[O-])cc1,inactive,–
CNC(=O)OCC[N+](C)(C)C,inactive,–
CCOP(=O)(OCC)SCCSCC (tested in a mixture with another compound),inactive,–
C=Cc1cccc(CCl)c1,inactive,–
CCCC(C)(COC(N)=O)COC(=O)NC(C)C (stereo not given),inactive,–
CCCOC(=O)c1ccccc1C(=O)OCCC,inactive,–
c1coc(-c2nc3ccccc3[nH]2)c1,inactive,–
CNNC,inactive,–
CCOC(=O)c1ncn2c1CN(C)C(=O)c1c(I)cccc1-2,inactive,–
c1ccc2c(c1)CCCC2,inactive,–
CCCCC/C=C\C/C=C\C/C=C\C/C=C\CCCC(=O)NCC(=O)O,inactive,–
Nc1ccncc1,inactive,–
CCCCCCI,inactive,–
C[C@]12CCC(=O)C(O)=C1CC[C@@H]1[C@@H]2CC[C@]2(C)C(=O)CC[C@@H]12,inactive,–
COc1ccc(Cc2nccc3cc(OC)c(OC)cc23)cc1OC,inactive,–
CCCC1CCCCN1 (stereo not given),inactive,–
COC1=CC(=O)O[C@@H](/C=C/c2ccc3c(c2)OCO3)C1,inactive,–
[CH3][Hg][Cl],inactive,–

Compound,outcome,AC50
CCN(CC)C(=O)[C@@H]1C=C2c3cccc4[nH]cc(c34)C[C@H]2N(C)C1,inactive,–
CN1[C@@H]2CC[C@H]1CC(O)C2 (stereo not given in full),inactive,–
C[C@]12CC[C@H](OS(=O)(=O)O)CC1=CC[C@@H]1[C@@H]2CC[C@]2(C)C(=O)CC[C@@H]12,inactive,–
O=C1C=C2C=C[C@@H]3C[C@@]2(O1)[C@H]1CCCCN31,inactive,–
O=C(O)C(Cl)(Cl)Br,inactive,–
CC(C)(c1cc(Cl)c(O)c(Cl)c1)c1cc(Cl)c(O)c(Cl)c1,inactive,62.3 µM (active)
CC(C)OC(=O)C(O)(c1ccc(Cl)cc1)c1ccc(Cl)cc1,–,67.4 µM (active)
CC(Cl)(Cl)[N+](=O)[O-],inactive,–
C/C(=C\c1csc(C)n1)[C@@H]1C[C@@H]2O[C@]2(C)CCC[C@H](C)[C@H](O)[C@@H](C)C(=O)C(C)(C)[C@@H](O)CC(=O)O1,inactive,–
COc1cc(CC(C)N)cc2c1OCO2 (stereo not given),inactive,–
Cc1coc2c1CCC(C)C2 (stereo not given),inactive,–
O=C(O)CC[N+](=O)[O-],inactive,–
Oc1c(Cl)c(Cl)cc(Cl)c1Cl,inactive,–
FC(F)(F)c1cccc(C2=CCN(CCc3ccc4ccccc4c3)CC2)c1,inactive,–
CN1C(=O)CC(=O)N(c2ccccc2)c2cc(Cl)ccc21,inactive,–
c1cc(OCC2CO2)ccc1Cc1ccc(OCC2CO2)cc1 (stereo not given),inactive,–
O=C(O)c1ccccc1C(=O)Nc1cccc2ccccc12,inactive,–
O=C(O)c1ccccn1,inactive,–
Oc1ccc(Cl)cc1,inactive,–

# Reference: PubChem BioAssay (EPA / NIEHS)
